The test addresses T1, GST-Aq-NF-kB (Amphimedon queenslandica, UniProt A9Y5G7 2-389).
T1 sequence: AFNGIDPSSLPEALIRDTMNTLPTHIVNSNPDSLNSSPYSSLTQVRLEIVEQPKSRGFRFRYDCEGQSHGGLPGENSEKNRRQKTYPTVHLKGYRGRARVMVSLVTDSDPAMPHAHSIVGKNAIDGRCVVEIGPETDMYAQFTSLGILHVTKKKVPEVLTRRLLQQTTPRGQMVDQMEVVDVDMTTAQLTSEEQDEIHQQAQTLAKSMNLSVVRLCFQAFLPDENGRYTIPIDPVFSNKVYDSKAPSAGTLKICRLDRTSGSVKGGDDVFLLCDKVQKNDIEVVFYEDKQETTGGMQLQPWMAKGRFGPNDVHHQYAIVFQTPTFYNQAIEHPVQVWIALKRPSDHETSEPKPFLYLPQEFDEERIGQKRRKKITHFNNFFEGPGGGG
As to the kind of experiment: protein-binding microarray (PBM); PBM: ~300 nM protein, 6 mM HEPES pH 7.8, 80 mM KCl, 0.5 mM EDTA, 0.5 mM EGTA, 6% glycerol, 35 ng/ul poly-dIdC, 1% milk, 1 h, room temperature; Ap Aiptasia and Nv Nematostella (sea anemones) / Co Capsaspora / Aq Amphimedon (sponge) / Dm Drosophila / Hu human; RHD is the Rel homology domain; high values mean tight binding. The settings on record: dsDNA, one strand shown.
Sequence “CCGATTAACATCAGGGGAACGCATGATGTTAATCGGGTCTTGATTCGCTTGACGCTGCTG” yielded a binding signal of 3.75 z-score. “CCGATTAACATCAGGGGGCTATATGATGTTAATCGGGTCTTGATTCGCTTGACGCTGCTG” gave a binding signal of 3.69 z-score. Next, “CCGATTAACATCAAATTTCCCAGTGATGTTAATCGGGTCTTGATTCGCTTGACGCTGCTG”: 3.48 z-score; “CCGATTAACATCAAAAAATCCCATGATGTTAATCGGGTCTTGATTCGCTTGACGCTGCTG”: 5.43 z-score. Turning to “CCGATTAACATCAAAAATCCCAATGATGTTAATCGGGTCTTGATTCGCTTGACGCTGCTG”, the binding signal was determined as 3.37 z-score.

Turning to “CCGATTAACATCAAAAAAACCCCTGATGTTAATCGGGTCTTGATTCGCTTGACGCTGCTG”, the binding signal is 8.79 z-score.

Consider “CCGATTAACATCAGGGAATTTACTGATGTTAATCGGGTCTTGATTCGCTTGACGCTGCTG”, for which the binding signal came out at 6.82 z-score.

“CCGATTAACATCAAGGGGGTACTTGATGTTAATCGGGTCTTGATTCGCTTGACGCTGCTG” returned a binding signal of 3.78 z-score. On to “CCGATTAACATCAGGGGAGGGAATGATGTTAATCGGGTCTTGATTCGCTTGACGCTGCTG”, for which the binding signal was 5.17 z-score.

For “CCGATTAACATCAGGGGATACACTGATGTTAATCGGGTCTTGATTCGCTTGACGCTGCTG”, the binding signal turned out to be 4.05 z-score. Take “CCGATTAACATCAAGGGGGGGTGTGATGTTAATCGGGTCTTGATTCGCTTGACGCTGCTG”: the binding signal stood at 3.77 z-score. “CCGATTAACATCAGGTTTCCCCATGATGTTAATCGGGTCTTGATTCGCTTGACGCTGCTG”: the binding signal turned out to be 5.35 z-score.

As for “CCGATTAACATCAAAAATACCCCTGATGTTAATCGGGTCTTGATTCGCTTGACGCTGCTG”, the binding signal was found to be 7.5 z-score. In turn, “CCGATTAACATCAGGGGGGACGATGATGTTAATCGGGTCTTGATTCGCTTGACGCTGCTG” had a binding signal of 4.63 z-score. Sequence “CCGATTAACATCAGGGGAACCACTGATGTTAATCGGGTCTTGATTCGCTTGACGCTGCTG” came in with a binding signal of 7.58 z-score. As for “CCGATTAACATCAAAAAACCCCTTGATGTTAATCGGGTCTTGATTCGCTTGACGCTGCTG”, the binding signal worked out at 8 z-score. Take “CCGATTAACATCAGGGTATTTTATGATGTTAATCGGGTCTTGATTCGCTTGACGCTGCTG”: the binding signal stood at 7.07 z-score.

In turn, “CCGATTAACATCAAGAACTTCCCTGATGTTAATCGGGTCTTGATTCGCTTGACGCTGCTG” registered a binding signal of 4.6 z-score. “CCGATTAACATCACGGGGAATTCTGATGTTAATCGGGTCTTGATTCGCTTGACGCTGCTG” showed a binding signal of 7.98 z-score.

In the case of “CCGATTAACATCAGGGGATTTAATGATGTTAATCGGGTCTTGATTCGCTTGACGCTGCTG”, the binding signal amounted to 6 z-score. Turning to “CCGATTAACATCAGGGGAATTAATGATGTTAATCGGGTCTTGATTCGCTTGACGCTGCTG”, the binding signal was 6.31 z-score. Take “CCGATTAACATCAAATGTCCCCCTGATGTTAATCGGGTCTTGATTCGCTTGACGCTGCTG”: the binding signal came out at 5.64 z-score. Regarding “CCGATTAACATCAGGAATTCCCCTGATGTTAATCGGGTCTTGATTCGCTTGACGCTGCTG”, the binding signal is 11.5 z-score. Next, “CCGATTAACATCAAAAACTCCCCTGATGTTAATCGGGTCTTGATTCGCTTGACGCTGCTG”: 8.06 z-score; “CCGATTAACATCACACATCCCCCTGATGTTAATCGGGTCTTGATTCGCTTGACGCTGCTG”: 3.87 z-score; “CCGATTAACATCAAGACTTCCCCTGATGTTAATCGGGTCTTGATTCGCTTGACGCTGCTG”: 6.38 z-score. In turn, “CCGATTAACATCAGGGGGGTGAATGATGTTAATCGGGTCTTGATTCGCTTGACGCTGCTG” came in with a binding signal of 4.32 z-score. “CCGATTAACATCAGGGGGGTAAATGATGTTAATCGGGTCTTGATTCGCTTGACGCTGCTG” registered a binding signal of 4.53 z-score. “CCGATTAACATCATAAATTCCCATGATGTTAATCGGGTCTTGATTCGCTTGACGCTGCTG” had a binding signal of 3.71 z-score. Next, “CCGATTAACATCAAATCCCCCCGTGATGTTAATCGGGTCTTGATTCGCTTGACGCTGCTG”: 6.07 z-score. Next, “CCGATTAACATCAAATTCCCATGTGATGTTAATCGGGTCTTGATTCGCTTGACGCTGCTG”: 2.58 z-score; “CCGATTAACATCAGGGGGCGGGATGATGTTAATCGGGTCTTGATTCGCTTGACGCTGCTG”: 4.03 z-score; “CCGATTAACATCAGGAAATTCCCTGATGTTAATCGGGTCTTGATTCGCTTGACGCTGCTG”: 9.8 z-score. “CCGATTAACATCAGGGGGTGGTATGATGTTAATCGGGTCTTGATTCGCTTGACGCTGCTG” displayed a binding signal of 3.38 z-score.

In turn, “CCGATTAACATCAAAAATTACCCTGATGTTAATCGGGTCTTGATTCGCTTGACGCTGCTG” registered a binding signal of 6.93 z-score. Sequence “CCGATTAACATCACGGGGGATTCTGATGTTAATCGGGTCTTGATTCGCTTGACGCTGCTG” showed a binding signal of 6.51 z-score.

For the sequence “CCGATTAACATCAAAGGACCCCCTGATGTTAATCGGGTCTTGATTCGCTTGACGCTGCTG”, the binding signal was 3.79 z-score.

The values are drawn from article PMC5700166.
